# PfG6PD inh – PfG6PD (Plasmodium falciparum) enzyme inhibition; PfGluPho enzyme, NADPH resazurin-diaphorase fluorescence; inhibition, % at 20 µM; hit rate 0.78% among 350,000;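 active means inhibition reaching at least a set limit at 20 µM in the primary screen, cut at about 59% in these data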
# A3A deaminase – blocks human APOBEC3A ssDNA deamination. hit rate 0.41% among 330,000. P31941. inhibition, % at 20 µM. recombinant A3A, FAM/TAMRA ssDNA deamination fluorescence. AID 493011;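 active means at least 40% inhibition at 20 µM here, with at most 30% in a related deaminase screen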
# APOBEC3G inh – APOBEC3G (human) deaminase inhibition; recombinant A3G, ssDNA deamination FAM/TAMRA fluorescence; hit rate 0.28% among 330,000; AID 493012; Q9HC16; inhibition, % at 20 µM;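 active means inhibition of at least 40% at 20 µM, with no more than 30% in the related APOBEC3A deaminase screen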
# Neddylation inh – inhibitors of human cullin neddylation; hit rate 0.58% among 360,000; TR-FRET cullin neddylation, biochemical; inhibition, % at 25 µM; in the data active means inhibition above about 36%
# NPR1 activator – GC-A (human) enzyme activation. P16066. HEK293 GC-A cells, cGMP TR-FRET, EC30 ANP; 0% at EC30 ANP, 100% saturating ANP. activation, % at 10 µM. hit rate 0.14% among 370,000. AID 1671463; in the data active means activation above about 40%
# Target sequence (P16066 whole entry, looked up): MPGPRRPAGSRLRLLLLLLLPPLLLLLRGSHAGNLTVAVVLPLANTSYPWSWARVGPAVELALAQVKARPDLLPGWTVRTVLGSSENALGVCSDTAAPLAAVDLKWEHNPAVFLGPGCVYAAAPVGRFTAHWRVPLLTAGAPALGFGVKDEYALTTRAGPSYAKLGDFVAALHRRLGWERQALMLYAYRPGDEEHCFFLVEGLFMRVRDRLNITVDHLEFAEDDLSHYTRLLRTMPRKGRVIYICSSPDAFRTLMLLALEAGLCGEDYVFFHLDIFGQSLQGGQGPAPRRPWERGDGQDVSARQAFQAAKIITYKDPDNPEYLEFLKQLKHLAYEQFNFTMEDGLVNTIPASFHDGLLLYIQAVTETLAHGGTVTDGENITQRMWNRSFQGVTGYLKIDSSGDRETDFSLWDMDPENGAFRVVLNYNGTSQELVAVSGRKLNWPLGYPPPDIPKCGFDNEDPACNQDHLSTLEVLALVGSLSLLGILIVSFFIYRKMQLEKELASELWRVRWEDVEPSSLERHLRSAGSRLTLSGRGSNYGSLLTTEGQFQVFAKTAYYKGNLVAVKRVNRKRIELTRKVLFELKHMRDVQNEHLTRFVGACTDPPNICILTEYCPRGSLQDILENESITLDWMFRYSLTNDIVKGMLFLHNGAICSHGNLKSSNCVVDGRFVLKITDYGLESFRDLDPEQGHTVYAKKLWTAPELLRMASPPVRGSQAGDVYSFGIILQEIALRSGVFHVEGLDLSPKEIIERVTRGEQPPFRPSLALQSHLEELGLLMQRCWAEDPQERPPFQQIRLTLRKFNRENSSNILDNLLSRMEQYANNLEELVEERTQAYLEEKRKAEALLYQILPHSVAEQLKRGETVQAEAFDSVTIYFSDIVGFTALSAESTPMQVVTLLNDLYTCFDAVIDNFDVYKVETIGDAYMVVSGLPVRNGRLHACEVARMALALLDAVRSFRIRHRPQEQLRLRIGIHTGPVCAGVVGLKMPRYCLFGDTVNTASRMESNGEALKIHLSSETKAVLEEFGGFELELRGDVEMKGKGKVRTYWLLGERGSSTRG
# GC-B act – GC-B (human) receptor activation; AID 1920062; hit rate 0.11% among 370,000; activation, % at 10 µM; HEK293-GC-B cells, CNP EC30, cGMP TR-FRET; 0% at EC30 CNP, 100% saturating CNP; P20594;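 active means activation at 10 µM reaching about 35% in either raw or pattern-adjusted values, limit read from the data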
# APOBEC3A confirm – APOBEC3A (human) deaminase inhibition, confirmed | shares compounds with A3A deaminase | recombinant A3A, ssDNA deaminase UDG fluorescence assay | inhibition, % at 20 µM | hit rate 63% among 1,400;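 active means inhibition reaching a set limit, 80% of the first screen's cutoff, at 20 µM in any replicate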
# UDG ctr A3A – counter-screen for APOBEC3A inhibitors: UDG; shares compounds with A3A deaminase; UDG counterscreen, FAM/TAMRA uracil oligo fluorescence; inhibition, % at 20 µM; 1,000 tested, under 10 active; call rule not given here
# Numbers stand for hits; 0 = inactive; - = not tested or not shown. A selection: hits, their analogues and other compounds. The true share with any hit is near 2%.
SMILES,PfG6PD inh,A3A deaminase,APOBEC3G inh,Neddylation inh,NPR1 activator,GC-B act,APOBEC3A confirm,UDG ctr A3A
S=c1[nH]c2cnccc2n1Cc1ccccc1,0,0,0,0,0,0,-,-
Nc1ccccc1C=C1Cc2ccccc2C1=O,0,-,-,0,0,0,-,-
COc1ccnc(N2CCN(c3ccc(Cl)cc3)CC2)c1C#N,0,0,0,0,0,0,-,-
C=CCNC(=O)c1ccc2c(c1)N(CC)C(=O)c1ccccc1S2,0,0,0,0,0,0,-,-
CCOC(=O)c1ccc2c(c1)N(CC)C(=O)c1ccccc1S2,0,52,0,0,-,-,72,0
O=C(CSc1nnc(-c2ccccn2)n1-c1ccc(Cl)cc1)Nc1ccc(S(=O)(=O)Nc2nccs2)cc1,-,-,-,-,0,0,-,-
CN1CCC(N(C)S(=O)(=O)c2ccc(NC(=O)COc3ccc(F)cc3)cc2)CC1,0,64,0,0,0,0,58,0
O=C(COC(=O)c1ccc(Sc2ncn[nH]2)c([N+](=O)[O-])c1)Nc1cccc(Cl)c1F,-,-,-,-,0,0,-,-
COc1ccccc1Oc1ccc(S(=O)(=O)N2CCCCC2)cc1NC(=O)CCNC(C)=O,0,58,0,0,0,0,0,-
CCC1=[N+](C)CCn2c(C)ccc21,0,64,0,0,0,0,76,0
CC(=O)C1(C(=O)NCc2ccccc2)CC(c2ccccc2C(F)(F)F)=NO1 (configuration not stated),-,-,-,-,0,0,-,-
COc1ccc(C(=O)C2(C(=O)NCCO)CC(c3ccccn3)=NO2)cc1 (configuration not stated),-,-,-,-,0,0,-,-
O=C(c1c(F)cccc1F)N1CCC(Oc2cccnc2)CC1,-,-,-,-,0,0,-,-
C[C@@H]1O[C@@H](n2c3ccc(Cl)cc3c3ccc4c5cc(Cl)ccc5[nH]c4c32)[C@H](O)[C@H](O)[C@H]1O,-,-,-,-,0,0,-,-
CCCCCNc1nc(NCCCO)c(C#N)c2c1CN(C)CC2,0,0,0,-,0,0,-,-
CC1CC(OCC(O)CN2CCN(Cc3ccccc3)CC2)CC(C)(C)C1 (configuration not stated),0,0,0,0,0,0,-,-
O=C1C(NC(=O)N2c3ccccc3C=Cc3ccccc32)CCCCN1Cc1cccc(C(F)(F)F)c1 (configuration not stated),-,-,-,-,0,0,-,-
CCCCCCCCN1CCS(=O)(=O)N(Cc2ccc(OC)cc2)C(C(=O)OC)C1 (configuration not stated),-,-,-,-,0,0,-,-
Cc1cc(C)c(C)c(S(=O)(=O)N2CCC(C(=O)Nc3ccc(S(=O)(=O)N4CCOCC4)cc3)CC2)c1C,0,41,0,0,0,0,0,-
CC1(C)Oc2ccc(C(=O)N3CCCC3)cc2NC1=O,-,-,-,-,0,0,-,-
CCC(=O)Nc1cc(C(=O)O)ccc1S(=O)(=O)c1ccc(C)cc1,0,47,0,0,0,0,52,0
Cc1c(C(=O)OCC[N+]2(C)CCCCC2)oc2ccccc12,0,77,0,0,0,0,77,0
O=c1cccc2n1Cc1cc3ccccc3nc1-2,0,49,0,0,0,0,0,-
Cn1c(=O)n(C)c2cc(C(=O)O)ccc21,0,60,0,0,0,0,0,0
C=CCn1nnnc1SCC(=O)Nc1cccc(C(F)(F)F)c1,0,70,0,0,0,0,81,0
SMILES,PfG6PD inh,A3A deaminase,APOBEC3G inh,Neddylation inh,NPR1 activator,GC-B act,APOBEC3A confirm,UDG ctr A3A
CCN(CC)c1ccc2nc3ccccc3[n+](CC)c2c1,0,79,0,0,-,-,82,0
CCn1c(=O)n(CC)c2cc(NC(=O)C(C)c3ccccc3)c(Br)cc21 (configuration not stated),0,54,0,0,0,0,0,-
CC1(C)CC(N2CCCC2)=CC(=[N+]2CCCCC2)C1,0,51,0,0,0,0,71,0
O=[N+]([O-])c1cc2cccnc2c2ncccc12,0,0,0,0,0,0,-,-
C#CCNC(=O)C[C@@H]1C(=O)N(Cc2ccc(OC)cc2)/C2=C/CCCCC[C@@]21C(=O)OCC,-,-,-,-,0,0,-,-
CN(C)c1ccc(-c2nc3ncc(Cl)cc3[nH]2)cc1,-,-,-,-,0,0,-,-
COc1ccc(OCc2cc(C(=O)O)c(C)o2)cc1,-,53,0,-,-,-,34,-
Cc1cccc(Nc2nn3c(=O)c4ccccc4nc3s2)c1,0,46,0,0,0,0,22,0
CCc1n(CC(O)COC2CCCCC2)c2ccccc2[n+]1C (configuration not stated),0,67,0,0,0,0,71,0
COc1ccc2c(c1)sc(=N)n2C,0,44,0,0,0,0,0,-
CC(=O)Nc1nc(CC(C)C)cc(-c2ccccc2)c1C#N,0,0,0,0,0,0,-,-
CCCCN1C(=O)N(C)C2NC(=O)NC21 (configuration not stated),0,0,0,0,0,0,-,-
CCOC(=O)[C@@]12CN(C(=O)OC(C)(C)C)CC=C1N(Cc1ccc(OC)cc1)C(=O)[C@H]2CC(=O)NCCCOC,-,-,-,-,0,0,-,-
CCN1C(=NCCc2ccccn2)N[C@@H](c2cccc(F)c2)C(C(=O)OC)=C1C,0,48,0,0,0,0,63,0
Cc1ccc(N2CC(C(=O)NCc3nnnn3-c3ccc(C)c(C)c3)CC2=O)cc1 (configuration not stated),0,52,0,0,0,0,0,0
CCN1CCCC1CNC(=O)Cn1nc(C)n2c(cc3cc(F)ccc32)c1=O (configuration not stated),0,0,0,0,0,0,-,-
CCOc1ncccc1C(=O)OCC(=O)N(CC)c1ccccc1,0,74,0,0,0,0,0,0
O=C1NC(=S)SC1=C1CCCC1,0,62,0,0,0,0,58,0
O=S1(=O)CC(N2CCCC2)CN1 (configuration not stated),-,-,-,-,0,0,-,-

# Source: PubChem (Sanford-Burnham Center for Chemical Genomics)
